Molecules are shown by their SMILES. Inconclusive results are not listed. A call without a number means that no potency is given here. Activity calls are given as the source filed them. The call rests on the fitted dose curve; in most records, active means well fitted inhibition curve with a large enough effect; inconclusive means small, poorly fitted or top-dose-only effect, or effect the other way; inactive means flat fitted curve, though single readings scatter.
Potency means the concentration at half of the fitted maximal effect.

Chain of Ubiquitin carboxyl-terminal hydrolase 2 (Homo sapiens) (O75604 whole entry, looked up): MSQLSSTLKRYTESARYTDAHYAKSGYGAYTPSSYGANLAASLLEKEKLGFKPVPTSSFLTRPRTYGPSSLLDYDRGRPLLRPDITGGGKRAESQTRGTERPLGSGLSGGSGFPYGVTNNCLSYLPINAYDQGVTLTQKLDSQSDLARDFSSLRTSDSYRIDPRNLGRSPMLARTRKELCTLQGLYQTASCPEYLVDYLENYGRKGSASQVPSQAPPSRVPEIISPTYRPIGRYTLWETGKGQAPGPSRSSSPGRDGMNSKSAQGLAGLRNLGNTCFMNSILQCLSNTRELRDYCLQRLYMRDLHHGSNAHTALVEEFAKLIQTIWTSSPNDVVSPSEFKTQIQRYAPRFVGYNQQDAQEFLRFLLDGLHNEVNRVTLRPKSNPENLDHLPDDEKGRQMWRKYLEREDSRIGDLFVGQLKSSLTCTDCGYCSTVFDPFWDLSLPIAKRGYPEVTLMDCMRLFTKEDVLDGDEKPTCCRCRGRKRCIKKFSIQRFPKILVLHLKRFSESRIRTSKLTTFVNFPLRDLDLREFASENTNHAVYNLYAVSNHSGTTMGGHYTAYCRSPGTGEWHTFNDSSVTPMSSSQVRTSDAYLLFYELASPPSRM

The target of the test is Ubiquitin carboxyl-terminal hydrolase 2 (Homo sapiens) (UniProt O75604). Briefly: Confirmation Assay for Inhibitors of Ubiquitin-specific Protease USP2a Using CHOP2 as the Reporter. Further: nearly all actives have a fitted effect of over 55% in size. As to conditions: USP2 core, Ub-CHOP2 coupled reporter fluorescence; series mostly up to 38.3 µM. The essentials:
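Ub-CHOP2 cleavage coupled to reporter activation was read by fluorescence after 60 min at RT, with 25 nM final Ub-CHOP2 and substrate. Enzyme (10 nM final USP2 core) first sat 30 min with compound; data were normalized to NEM and fitted to concentration-response curves.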
As to `COc1cc(C(=O)OCC(=O)Nc2c(F)c(F)c(F)c(F)c2F)cc(OC)c1OC`, the Potency result was “inactive”.
Turning to `CN1CCN(Cc2c(O)ccc3c(=O)c(Oc4ccccc4Cl)c(C(F)(F)F)oc23)CC1`, the Potency result is “inactive”.
Take `O=C(O)c1cc(N2N=C(C(F)(F)F)/C(=C/C=C/c3ccco3)C2=O)ccc1Cl`: the Potency was 5.85 µM (active).
For `NS(=O)(=O)c1cc(C(=O)NC2CCSc3ccccc32)ccc1Cl` (stereo not given) the value was 13.1 µM (active).
Take `CCn1nnnc1SCC(=O)Nc1cccc(C)n1`: the Potency result is “inactive”.
`O=C(Nc1ccc(Oc2ccc(Cl)cc2)cc1)c1ncn[nH]1`: the Potency entry was “inactive”.
For `CN(c1cccc(NC(=O)Nc2cccc(Cl)c2)c1)S(C)(=O)=O` the value was “inactive”.
With `O=C1CC(c2ccc(Cl)cc2)SC(N(c2ccccc2)c2ccccc2)=N1` (stereo not given), the Potency result is “inactive”.
For `CN1CCN(S(=O)(=O)c2ccc(N3CCN(S(=O)(=O)/C=C/c4ccccc4)CC3)nc2)CC1` the value was “inactive”; for `O=C(Cc1ccc(S(=O)(=O)N2CCOCC2)s1)Nc1nc2c(s1)CCCC2`, 14.7 µM (active).
Next, `CC1(C(=O)O)Sc2[nH]c(=O)sc2C2c3ccccc3OC(=O)C21` (stereo not given): “inactive”; `CCC(C(=O)Nc1nnc(-c2ccco2)s1)c1ccccc1` (stereo not given): “inactive”; `CCC1SC2=NC(C)=C(C(=O)OCCOC)C(c3ccc(C(=O)OC)cc3)N2C1=O` (stereo not given): “inactive”.
For `O=C1CC(Nc2ccc(N3CCOCC3)cc2)C(=O)N1c1cccc(C(F)(F)F)c1` (stereo not given) the value was “inactive”; for `O=C(c1ccc(CS(=O)(=O)c2ccc(Br)cc2)o1)N1CCCC1`, “inactive”; for `CC(=O)c1cccc(NC(=O)C(C)OC(=O)c2cc(=O)[nH]c3ccccc23)c1` (stereo not given), 6.56 µM (active).
For the compound `CCn1c2ccccc2c2nc3ccccc3nc21`, the Potency entry was “inactive”.
Next, `COc1ccc(C(=O)COC(=O)c2ccccc2O)c(OC)c1`: “inactive”; `COc1ccc(OC)c(NC(=O)CSc2nc(O)cc(=O)n2CC(C)C)c1`: “inactive”; `Cc1ccc(C(=O)N(c2c(C)n(C)n(-c3ccccc3)c2=O)C(C)C)cc1`: “inactive”.
As for `CC1=CC(C)(C)N(C(=O)c2ccccc2)c2ccccc21`, the Potency entry was “inactive”.
For `CC[n+]1c(/C=C/N(C)c2ccccc2)n(-c2ccccc2)c2ccc(-c3nc4ccccc4s3)cc21` the value was 13.1 µM (active); for `O=C(CSc1nc(O)cc(=O)n1-c1ccccc1)NC1CCCCC1`, “inactive”; for `C=CC[C@H](CC(=O)OC(C)(C)C)C(=O)OC[C@@H]1CCCN1C(=O)[C@H](CC=C)CC(=O)N[C@H](CO)Cc1ccccc1`, “inactive”.
Next, `C=CC[C@H](CC(=O)N(CCO)Cc1ccccc1)C(=O)N[C@H](C)COC(=O)[C@@H](CC=C)CC(=O)OC(C)(C)C`: “inactive”; `CC1CC(C)CN(C(=O)CSc2nnc(-c3ccc(Cl)cc3)o2)C1` (stereo not given): “inactive”.
Consider `O=C(OCC(=O)N1CCCCC1)c1cc2ccccc2cc1O`, for which the Potency entry is “inactive”.
Next, `COC(=O)c1[nH]c2ccc(C)cc2c1NC(=O)CN1CCCc2ccccc21`: “inactive”.
For `CCOc1ccc(-c2ccc(/C=C3/C(=N)N4C(C)=CSC4=NC3=O)o2)c([N+](=O)[O-])c1`, the Potency result was “inactive”.
Next, `O=C(OCC1OC(n2ncc(=O)[nH]c2=O)C(OC(=O)c2ccccc2)C1OC(=O)c1ccccc1)c1ccccc1` (stereo not given): 13.1 µM (active); `CC(/C=N/NC(=O)c1cc(-c2cccs2)[nH]n1)=C\c1ccccc1`: “inactive”; `Cc1cccn2c(=O)c3cc(C(=O)NCCN4CCOCC4)c(=N)n(CCN4CCOCC4)c3nc12`: “inactive”.
For `Cc1c(NC(=O)c2ccc(COc3ccc4ccccc4c3)o2)c(=O)n(-c2ccccc2)n1C` the value was “inactive”; for `N=C1C(c2nc3ccccc3c(=O)[nH]2)=C(O)CN1CCc1ccccc1`, “inactive”.
For `NS(=O)(=O)c1ccc(NC(=O)CN2CCCCC2)cc1` the value was “inactive”; for `CC(C)c1ccc(C2=C(O)c3ccccc3C(=O)C2=O)cc1`, “inactive”.
On to `O=[N+]([O-])c1cc(-c2nnc(Nc3ccccc3)c3ccccc23)ccc1N1CCOCC1`, for which the Potency entry was “inactive”.
In the case of `O=C(COC(=O)c1c2c(nc3ccccc13)/C(=C/c1ccco1)CC2)NC1CCCC1`, the Potency is 14.7 µM (active).
For `COc1ccc(-c2nc(Cn3c(SCc4ccc(F)cc4)nc4ccncc43)c(C)o2)cc1OC` the value was “inactive”; for `O=S(=O)(NC1CCSc2ccccc21)c1ccccc1` (stereo not given), “inactive”.

The values are drawn from PubChem BioAssay AID493168 (National Center for Advancing Translational Sciences (NCATS), 2011).
